High-throughput results as filed in PubChem.
Cruzain noTriton: blocks cruzain activity in detergent-free assay; P25779; purified cruzain, Z-FR-AMC fluorescence, no detergent; Potency, µM, inactives show max response, negative = inhibition, actives largely listed as inhibitors; actives 2.3% (n = 200,000); AID 1476;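 note: plate controls were enzyme without inhibitor for no effect and buffer without enzyme for full effect; nearly all actives have a fitted effect of over 40% in size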
Target sequence (P25779 123-467 limits assumed): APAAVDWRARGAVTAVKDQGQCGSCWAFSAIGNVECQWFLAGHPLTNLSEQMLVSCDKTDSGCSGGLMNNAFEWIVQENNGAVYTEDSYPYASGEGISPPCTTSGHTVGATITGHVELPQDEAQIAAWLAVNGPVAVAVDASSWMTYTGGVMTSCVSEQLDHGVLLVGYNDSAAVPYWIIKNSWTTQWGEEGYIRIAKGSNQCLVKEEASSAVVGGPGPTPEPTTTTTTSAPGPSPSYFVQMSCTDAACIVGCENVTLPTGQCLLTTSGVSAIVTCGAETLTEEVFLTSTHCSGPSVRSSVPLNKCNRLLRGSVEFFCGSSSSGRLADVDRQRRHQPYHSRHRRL
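Purified cruzain at 1.5 nM, pre-incubated 15 min with compound at room temperature in 100 mM sodium acetate pH 5.5, 5 mM DTT, 0.00005% Triton X-100. Reaction started with 2 uM Z-FR-AMC; AMC fluorescence increase over 60 s gives rate.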
Cruzain Triton: blocks cruzain activity in presence of Triton detergent | purified cruzain, Z-FR-AMC fluorescence, 0.01% Triton | Potency, µM, inactives show max response, negative = inhibition, actives largely listed as inhibitors | actives 0.43% (n = 200,000) | AID 1478;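 note: plate controls were neutral wells for no effect and buffer without enzyme for full effect; nearly all actives have a fitted effect of over 40% in size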
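Read-out: AMC fluorescence (360 nm excitation, 450 nm emission), four reads over 2 min, first-to-third difference used. Conditions: cruzain 1.5 nM, Z-FR-AMC 2 uM, pH 5.5 acetate, 5 mM DTT, 0.01% Triton X-100.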
* hit, by the source's call; ? = inconclusive. Compounds with a hit are over-represented: about 2.4% of the library has one in this group of screens. Calls come from the whole dose curve; as a rule, active = well fitted curve in the direction sought with a large enough effect; inconclusive = small, poorly fitted or top-dose-only effect, or another doubt; inactive = no such curve, though single readings can be large; an effect the other way counts as inactive or inconclusive. Potency is the fitted concentration of half-maximal effect.

SMILES | Cruzain noTriton | Cruzain Triton
COc1ccc(-c2cc(=O)oc3cc(OC(=O)C4CCCCC4)c(Cl)cc23)cc1 | 6.3µM* | -5%
Cc1ccc2c(C(=O)CSc3ccccc3)c(C)[nH]c2c1 | 13µM* | 2%
CCc1ccc(C(=O)c2c(N)c(-c3nc(-c4ccc5c(c4)OCO5)cs3)c3ccccn23)cc1 | 2.5µM* | -2%
CNC(=S)N/N=C/c1cn(Cc2ccc(F)cc2)c2ccccc12 | ? | -13%
CCCn1c(NC(=S)Nc2ccccc2)nc2ccccc21 | 6% | 4%
CCOC(=O)c1c(-c2ccccc2)csc1NC(=S)NC | -3% | -14%
Cc1sc2nc(COC(=O)c3ccc(N4CCCC(C)C4)c([N+](=O)[O-])c3)[nH]c(=O)c2c1C (stereo not drawn) | 7.9µM* | -5%
CC(=O)Nc1c(I)c(C(=O)N[C@H]2[C@@H](O)[C@H](O)[C@H](CO)O[C@@H]2O)c(I)c(N(C)C(C)=O)c1I | -4% | -2%
Cn1cccc1/C=C1\C(=O)NC(=O)N(CCC2=CCCCC2)C1=O | 20µM* | -5%
Cc1ccc(S(=O)(=O)c2nnn3c2nc(NCc2ccc4c(c2)OCO4)c2sccc23)cc1C | 25µM* | -6%
O=C(C1=NN(c2ccccc2)C2C(=O)N(c3ccc(Cl)cc3)C(=O)C12)c1ccccc1 (stereo not drawn) | 10µM* | -2%
COc1ccc2c(c1)CN([C@H](C)[C@@H]1CC[C@@H]3[C@H]4CC[C@H]5C[C@@H](O)CC[C@@]5(C)[C@H]4CC[C@]31C)CO2 | 15% | -3%
CCC(C(=O)NC1CCCCC1)n1nc(C)c2sc3ccccc3c2c1=O (stereo not drawn) | ? | -5%
CN(C)CCCNc1oc(/C=C/c2ccc(F)cc2)nc1C#N | 25µM* | ?
O=C(CCN1Cc2ccccc2C1)c1ccc2c(c1)OCCO2 | ? | -25%
CCN(CC)c1ccc(NC(=O)c2c(C)nn(-c3ccc(F)cc3)c2-n2cccc2)c(C)c1 | -12% | -6%
O=[N+]([O-])c1ccc(N/N=C/c2cn(Cc3ccc(F)cc3)c3ccccc23)nc1 | 7.9µM* | -9%
CCN(CC)c1ccc(C2CC(=O)Nc3cc(OC)c(OC)cc32)cc1 (stereo not drawn) | -4% | 5%
CC[C@@]1([N+](=O)[O-])C[C@H]2C=C[C@@H]1C2 | 2% | 2%
COc1ccccc1Nc1nn2c(=O)c3ccc(C(=O)NC4CCC(C)CC4)cc3nc2s1 (stereo not drawn) | 14% | -1%
O=C(Nc1ccccc1Br)N1CCN2CCCCC2C1 (stereo not drawn) | -9% | -1%
CCC(=O)N1c2ccc(C)cc2C2=NNC(=S)NC21O (stereo not drawn) | 0.63µM* | ?
COc1ccc(CNC(=O)c2ccc3nc(CCc4ccccc4)oc3c2)c(OC)c1 | ? | -3%
COc1cccc(NC(=O)CSc2nc3c(c(=O)n2C)SC(C)C3)c1 (stereo not drawn) | 1% | -4%
CCCCNC(=O)CC1Nc2ccccc2NC1=O (stereo not drawn) | 5% | -3%
SMILES | Cruzain noTriton | Cruzain Triton
CCCCC/C=C\C/C=C\C/C=C\C/C=C\CCCCCC(=O)NCC(=O)O | 3% | -6%
Cc1cc(OCC(=O)N(C)C)c2c(-c3ccccc3)cc(=O)oc2c1 | -6% | 0%
N#Cc1c(NCCN)nc(-c2ccco2)c2c1CCCC2 | 25µM* | -7%
O=C(NCCOc1ccccc1)c1cc(C(=O)NCCOc2ccccc2)cc([N+](=O)[O-])c1 | -2% | -5%
O=C(N/N=C/c1cc(Br)ccc1O)c1ccccc1Cl | -1% | -9%
COc1ccccc1CNC(=O)CC(c1ccc(OC)c(OC)c1)N1Cc2ccccc2C1=O (stereo not drawn) | -10% | -3%
COc1ccc(-c2cc(OC(=O)c3cccc(Cl)c3)c3c(C)oc(C)c3c(=O)c2)cc1 | 6% | -14%
Cc1ccc(OCC(=O)Nc2ccc3nc(Nc4cccc(Cl)c4)cc(C)c3c2)cc1 | 20µM* | 3%
CC1(C)C2([N+](=O)[O-])CN3CC1([N+](=O)[O-])CN(C2)C3c1ccccc1 (stereo not drawn) | 20µM* | 4%
COc1ccc(CCCc2nnc(SCC(=O)Nc3ccc(Cl)cc3)o2)cc1 | ? | -1%
O=C(O)c1cccc(C[C@H](Br)C(=O)O)c1 | 11% | 5%
CCN(CC)C(=O)C1CCN(C(=O)c2cnn(-c3ccccc3)c2-n2cccc2)CC1 | 7% | -2%
COc1cc2c(cc1OC)[C@]13CC[N@+]4(C)CC5=CCO[C@H]6CC(=O)N2[C@@H]1C6[C@@H]5C[C@]34O (stereo partly drawn) | -4% | 2%
O=c1c2c3c(sc2ncn1Cc1ccc(F)cc1)CCC3 | 7.9µM* | -2%
O=C(COc1cc(O)c2c(=O)cc(-c3ccccc3)oc2c1)c1ccccc1 | ? | -2%
Cc1ccc(CN2CCSc3ccc(C(=O)Nc4cc(C)cc(C)c4)cc32)cc1 | 10µM* | -19%
COc1cc(OC)c(NC(=O)c2nnn(Cc3ccc(C)cc3)c2N)cc1Cl | -19% | -3%
C=C(C)C(=O)OCC(C)O (stereo not drawn) | 26% | 5%
COc1ccccc1/C=C/c1nc(C#N)c(NCCc2ccccc2)o1 | 16µM* | -7%
COc1ccc(N=C2C(=Nc3ccc(OC)cc3)N(c3ccc(OC)cc3)C(=S)N2c2ccccc2)cc1 | ? | 0%
CC(=O)Oc1ccc(C(=O)[C@H]2[C@H]3C(=O)N(c4ccccc4)C(=O)[C@H]3[C@@H]3C=CC=NN32)cc1 | 19% | 0%
COc1cc(NC(=O)CSc2nccc(C)n2)c(C)cc1[N+](=O)[O-] | -3% | -5%
COc1ccc(NC(=O)c2ccc3nc(CCc4ccccc4)oc3c2)cc1 | 16% | 6%
NCCC[C@@H](CC(=O)N[C@@H]1CCCC[C@H]1C(=O)N[C@H](CC(=O)N[C@@H](CCC(=O)O)CC(=O)O)Cc1ccccc1)NC(=O)C[C@H](Cc1c[nH]c2ccccc12)NC(=O)[C@@H]1CCCC[C@H]1N | 19% | 2%
COc1cc(/C=C/C(=O)OCC(=O)Nc2cc(C(F)(F)F)ccc2N2CCOCC2)ccc1O | -7% | -6%
SMILES | Cruzain noTriton | Cruzain Triton
Cc1ccccc1NC(=O)COC(=O)CNC(=O)c1sc2ccccc2c1Cl | 3.2µM* | 7.9µM*
O=C(Nc1cccc(F)c1)N1CC2(CCN(C(=O)c3ccco3)CC2)C1 | -2% | 0%
Cn1c(CCNC(=O)c2ccccc2)nc2ccccc21 | -16% | 11µM*
COc1ccc(-n2c(Cc3cccn3C)nnc2SCC(=O)Nc2ccc(C)cc2)cc1 | 19% | -6%
COC(=O)Cc1c(C)c2ccc3c(c2oc1=O)CN(Cc1ccc(Cl)cc1)CO3 | -10% | -1%
Cc1ccc(-c2nn(-c3ccc(F)cc3F)c3c2cnc2c(F)cccc23)cc1 | -9% | 1%
COC(=O)c1c(C(=O)OC)c(C)n(Cc2ccco2)c1C | 1% | 4%
O=C(CSc1nc2ccsc2c(=O)n1Cc1ccc(F)cc1)NCc1ccc(Cl)cc1 | 1% | -1%
Cc1cc(C)c2oc(-c3ccc(C)c(NC(=S)NC(=O)c4cccs4)c3)nc2c1 | 7.9µM* | 6%
O=c1c(CCc2ccccc2)nc2cncnc2n1-c1ccccc1 | -2% | -9%
CC1=Nc2cc(C(=O)NCCc3ccccc3)ccc2Sc2c(C)ccc(C)c21 | ? | -4%
CC(C)NC(=O)NC(=O)COC(=O)c1ccc(F)cc1F | 2% | -2%
CCCCC/C=C\C/C=C\C/C=C\C/C=C\CCCCCC(N)=O | -18% | 4%
COc1ccc(/C=C/C(=O)Nc2ccc(-n3nncc3-c3ccc(OC)c(OC)c3)cc2)cc1OC | ? | -15%
COc1ccc(CNc2ccccc2)cc1Br | -9% | -6%
COc1cc(/C=N/NC(N)=S)ccc1OC(=O)c1ccc(C)cc1 | 2.5µM* | 4.5µM*
